About 79,000 compounds went through this panel and 15% of them were active in at least one assay; those are over-represented in the sample as a whole. A number with no mark means an inactive call. Active and inactive are the calls of the source. Cut-off read from the data, not from the text of the source: active = growth inhibition above about 70%; inactive = the rest.
Legend:
[1] = NCI Yeast Anticancer Drug Screen. Data for the rad50 strain (AID 155);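 note: 0% = growth of vehicle-only cultures of the same strain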; settings: S. cerevisiae rad50 strain growth inhibition, stronger effect = higher value
Procedure, shortened: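 Relative growth inhibition (compound vs vehicle) was measured in yeast with a defined repair-gene alteration.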

[2] = NCI Yeast Anticancer Drug Screen. Data for the mec2-1 strain (AID 157); settings: S. cerevisiae mec2-1 strain, stronger effect = higher value
Procedure, shortened: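 Cells of the genetically defined mec2-1 yeast strain are incubated with test compound. Inhibition of growth is calculated against vehicle-treated controls.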

[3] = NCI Yeast Anticancer Drug Screen. Data for the sgs1 mgt1 strain (AID 161);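 note: 0% = growth of cultures given vehicle only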; settings: S. cerevisiae sgs1 mgt1 strain, stronger effect = higher value
Procedure, shortened: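 Inhibition of yeast growth, normalised to vehicle-treated controls, is reported for a strain bearing genetic alterations in DNA damage repair.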

[4] = NCI Yeast Anticancer Drug Screen. Data for the cln2 rad14 strain (AID 165);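 note: 0% = growth equal to vehicle treated cultures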; settings: S. cerevisiae cln2 rad14 strain, stronger effect = higher value
Procedure, shortened: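 The screen exposed genetically defined yeast (cln2 rad14) to test compounds and scored growth inhibition relative to vehicle-treated controls.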

[5] = NCI Yeast Anticancer Drug Screen. Data for the bub3 strain (AID 167); settings: S. cerevisiae bub3 mutant strain, stronger effect = higher value
Procedure, shortened: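 Screening used yeast with an engineered genetic alteration affecting cell cycle control. Compound-exposed cultures were compared with vehicle cultures, and reduced growth was taken as inhibition.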

[6] = NCI Yeast Anticancer Drug Screen. Data for the mlh1 rad18 strain (AID 175); settings: S. cerevisiae mlh1 rad18 strain growth inhibition, stronger effect = higher value
Procedure, shortened: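 Compound-treated yeast growth, normalised to vehicle controls. Strain bears defined DNA repair mutations.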

[7] = at 5.0 µM (retest, dose inferred, filed as 0.5)
[8] = at 50.0 µM (retest, dose inferred, filed as 5.0)

O=C(O)C(O)(c1ccccc1)C1(O)CCCCC1 (centres undefined)
growth inhibition [1, 7]: -147%
growth inhibition [1, 8]: -173%
growth inhibition ([1]; at 50.0 µM): 1.7%
growth inhibition [2, 7]: -47%
growth inhibition [2, 8]: -54%
growth inhibition ([2]; at 50.0 µM): 7.95%
growth inhibition [3, 7]: -53%
growth inhibition [3, 8]: -64%
growth inhibition ([3]; at 50.0 µM): 17.2%
growth inhibition [4, 7]: -54%
growth inhibition [4, 8]: -61%
growth inhibition ([4]; at 50.0 µM): 3.15%
growth inhibition [5, 7]: -64%
growth inhibition [5, 8]: -83%
growth inhibition ([5]; at 50.0 µM): -3.65%
growth inhibition [6, 7]: -114%
growth inhibition [6, 8]: -127%
growth inhibition ([6]; at 50.0 µM): 50.3%

[O]=[Sb][c]1ccc(Cl)cc1
growth inhibition [1, 7]: 5%
growth inhibition [1, 8]: 42%
growth inhibition ([1]; at 50.0 µM): 96.7% (active)
growth inhibition [2, 7]: 3%
growth inhibition [2, 8]: 36%
growth inhibition ([2]; at 50.0 µM): 85.5% (active)
growth inhibition [3, 7]: 1%
growth inhibition [3, 8]: 56%
growth inhibition ([3]; at 50.0 µM): 99.1% (active)
growth inhibition [4, 7]: 0%
growth inhibition [4, 8]: 19%
growth inhibition ([4]; at 50.0 µM): 54.3%
growth inhibition [5, 7]: 4%
growth inhibition [5, 8]: 48%
growth inhibition ([5]; at 50.0 µM): 87.7% (active)
growth inhibition [6, 7]: 3%
growth inhibition [6, 8]: 35%
growth inhibition ([6]; at 50.0 µM): 93.3% (active)

CCN(CCCl)c1cc(CN(C)C)cc(NC(=O)c2ccc(C(=O)Nc3cccc(N(CCCl)NN)c3)cc2)c1
growth inhibition [1, 7]: -6%
growth inhibition [1, 8]: 91% (active)
growth inhibition ([1]; at 50.0 µM): 89.4% (active)
growth inhibition [2, 7]: -5%
growth inhibition [2, 8]: 98% (active)
growth inhibition ([2]; at 50.0 µM): 98.2% (active)
growth inhibition [3, 7]: 10%
growth inhibition [3, 8]: 98% (active)
growth inhibition ([3]; at 50.0 µM): -2.7%
growth inhibition [4, 7]: 1%
growth inhibition [4, 8]: 95% (active)
growth inhibition ([4]; at 50.0 µM): 56.2%
growth inhibition [5, 7]: -16%
growth inhibition [5, 8]: 92% (active)
growth inhibition ([5]; at 50.0 µM): 97.8% (active)
growth inhibition [6, 7]: 25%
growth inhibition [6, 8]: 97% (active)
growth inhibition ([6]; at 50.0 µM): 98.5% (active)

C=C1C(C)C2C(Cc3ccccc3)NC(=O)C23C(OC(C)=O)C=CC(C)(O)C(=O)C(C)C/C=C/C3C1O (centres undefined)
growth inhibition [1, 7]: 72% (active)
growth inhibition [1, 8]: 96% (active)
growth inhibition ([1]; at 50.0 µM): 88.8% (active)
growth inhibition [2, 7]: 57%
growth inhibition [2, 8]: 96% (active)
growth inhibition ([2]; at 50.0 µM): 90.1% (active)
growth inhibition [3, 7]: 58%
growth inhibition [3, 8]: 97% (active)
growth inhibition ([3]; at 50.0 µM): 89.2% (active)
growth inhibition [4, 7]: 80% (active)
growth inhibition [4, 8]: 96% (active)
growth inhibition ([4]; at 50.0 µM): 85.2% (active)
growth inhibition [5, 7]: 71% (active)
growth inhibition [5, 8]: 98% (active)
growth inhibition ([5]; at 50.0 µM): 84% (active)
growth inhibition [6, 7]: 80% (active)
growth inhibition [6, 8]: 96% (active)
growth inhibition ([6]; at 50.0 µM): 84.1% (active)

CN1CC(Br)(Br)C(=O)N(C)C1=O
growth inhibition [1, 7]: 18%
growth inhibition [1, 8]: 99% (active)
growth inhibition ([1]; at 50.0 µM): 89.8% (active)
growth inhibition [2, 7]: 2%
growth inhibition [2, 8]: 100% (active)
growth inhibition ([2]; at 50.0 µM): 93.3% (active)
growth inhibition [3, 7]: -9%
growth inhibition [3, 8]: 99% (active)
growth inhibition ([3]; at 50.0 µM): 92.8% (active)
growth inhibition [4, 7]: -4%
growth inhibition [4, 8]: 99% (active)
growth inhibition ([4]; at 50.0 µM): 93.4% (active)
growth inhibition [5, 7]: -18%
growth inhibition [5, 8]: 100% (active)
growth inhibition ([5]; at 50.0 µM): 92.9% (active)
growth inhibition [6, 7]: 2%
growth inhibition [6, 8]: 100% (active)
growth inhibition ([6]; at 50.0 µM): 88% (active)

[Br][Hg][CH2]COC[CH2][Hg][Br]
growth inhibition [1, 7]: 95% (active)
growth inhibition [1, 8]: 99% (active)
growth inhibition ([1]; at 50.0 µM): 99.4% (active)
growth inhibition [2, 7]: 98% (active)
growth inhibition [2, 8]: 100% (active)
growth inhibition ([2]; at 50.0 µM): 99.6% (active)
growth inhibition [3, 7]: 98% (active)
growth inhibition [3, 8]: 51%
growth inhibition ([3]; at 50.0 µM): 99.5% (active)
growth inhibition [4, 7]: 83% (active)
growth inhibition [4, 8]: 99% (active)
growth inhibition ([4]; at 50.0 µM): 98.8% (active)
growth inhibition [5, 7]: 96% (active)
growth inhibition [5, 8]: 99% (active)
growth inhibition ([5]; at 50.0 µM): 99% (active)
growth inhibition [6, 7]: 95% (active)
growth inhibition [6, 8]: 99% (active)
growth inhibition ([6]; at 50.0 µM): 99.1% (active)

CCNC(=O)O/N=C1/C=C2CC[C@@H]3C(CC[C@@]4(C)C3CC[C@@H]4OC(=O)NCC)[C@@]2(C)CC1 (some centres undefined)
growth inhibition [1, 7]: 94% (active)
growth inhibition [1, 8]: 66%
growth inhibition ([1]; at 50.0 µM): 97.8% (active)
growth inhibition [2, 7]: 97% (active)
growth inhibition [2, 8]: 45%
growth inhibition ([2]; at 50.0 µM): 98.1% (active)
growth inhibition [3, 7]: 97% (active)
growth inhibition [3, 8]: 72% (active)
growth inhibition ([3]; at 50.0 µM): 97.5% (active)
growth inhibition [4, 7]: 96% (active)
growth inhibition [4, 8]: 14%
growth inhibition ([4]; at 50.0 µM): 96.2% (active)
growth inhibition [5, 7]: 93% (active)
growth inhibition [5, 8]: 58%
growth inhibition ([5]; at 50.0 µM): 97.2% (active)
growth inhibition [6, 7]: 97% (active)
growth inhibition [6, 8]: 69%
growth inhibition ([6]; at 50.0 µM): 97.5% (active)

C[C@]12CC[C@H]3[C@@H](C[C@@H](F)C4=CC(=O)CC[C@@]43C)[C@@H]1CC[C@@H]2O
growth inhibition [1, 7]: 7%
growth inhibition [1, 8]: 46%
growth inhibition ([1]; at 50.0 µM): 56.2%
growth inhibition [2, 7]: 3%
growth inhibition [2, 8]: 58%
growth inhibition ([2]; at 50.0 µM): 7.4%
growth inhibition [3, 7]: 4%
growth inhibition [3, 8]: 93% (active)
growth inhibition ([3]; at 50.0 µM): 56%
growth inhibition [4, 7]: -2%
growth inhibition [4, 8]: 30%
growth inhibition ([4]; at 50.0 µM): 6.75%
growth inhibition [5, 7]: 0%
growth inhibition [5, 8]: 80% (active)
growth inhibition ([5]; at 50.0 µM): 34%
growth inhibition [6, 7]: 15%
growth inhibition [6, 8]: 86% (active)
growth inhibition ([6]; at 50.0 µM): 30.1%
